Source: PubChem BioAssay (National Center for Advancing Translational Sciences (NCATS))
Compounds with a hit are over-represented: about 4.7% of the library has one in this group of screens.
D1 antag – human D1 dopamine receptor antagonism | P21728 | HEK293 TREx D1 cells, calcium flux, dopamine EC80; hits give low values | activity change, negative = inhibition, % at 10 µM | 3.2% of 360,000 active | AID 504652; in the data active = activity change below about -30%
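Tetracycline-induced HEK293 T-REx cells with force-coupled D1 receptor were loaded with a no-wash calcium dye. Compound was added after a 10 s baseline and read kinetically for 180 s; EC80 dopamine was then added and calcium flux followed another 180 s.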
TRHR ag – activates the human TRH receptor; activation, % at 2 µM; 0.18% of 360,000 active; TRHR cells, calcium flux fluo-8, FDSS agonist mode
Target sequence (P34981 whole entry, looked up): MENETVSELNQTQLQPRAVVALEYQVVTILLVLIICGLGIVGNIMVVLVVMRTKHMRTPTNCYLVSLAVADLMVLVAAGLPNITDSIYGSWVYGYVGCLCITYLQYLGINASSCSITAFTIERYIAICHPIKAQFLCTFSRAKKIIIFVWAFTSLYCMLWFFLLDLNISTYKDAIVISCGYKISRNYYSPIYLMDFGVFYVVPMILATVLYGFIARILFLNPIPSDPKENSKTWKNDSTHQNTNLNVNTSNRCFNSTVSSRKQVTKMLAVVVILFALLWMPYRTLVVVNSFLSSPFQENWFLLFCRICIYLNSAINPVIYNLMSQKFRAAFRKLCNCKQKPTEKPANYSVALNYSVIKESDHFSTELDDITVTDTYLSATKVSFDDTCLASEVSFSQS
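TRHR-expressing cells, plated overnight in medium with 10% serum, were loaded with fluo-8 calcium dye at room temperature. After a 10 s baseline, library compound was pin-added and calcium release was recorded kinetically (ex 480/em 530) as agonist response.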
TRHR enhancer – TRH receptor (human) allosteric enhancement; P34981; enhancement, % at 2 µM; 0.66% of 360,000 active; TRHR cells, fluo-8 calcium fluorescence, EC20 TRH enhancement; AID 493056; in the data active = enhancement above about 30%
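TRHR-expressing cells loaded with fluo-8 calcium dye were read kinetically (ex 480/em 530) during compound addition, then stimulated with an EC20 of TRH (10 nM final). Enhancement of the Gq-mediated intracellular calcium response was scored.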
D1 potentiator – potentiators of human D1 dopamine receptor; 0.036% of 360,000 active; P21728; potentiation, % at 10 µM; HEK293 TREx D1 cells, calcium flux, dopamine EC20 potentiation; in the data active = potentiation above about 30%
D1 ag – activates the human D1 dopamine receptor; AID 504660; 1% of 360,000 active; activation, % at 2 µM; HEK293 T-REx D1 cells, calcium flux, agonist mode
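Tetracycline-induced HEK293 TREx D1 cells, force-coupled to calcium signalling, were dye-loaded with a no-wash calcium kit. Compound was pin-added after a 10 s baseline. Fluorescence was read kinetically at 1 cycle/s for 180 s, with calcium rises flagged as agonism.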
Numbers stand for hits; 0 = inactive; ! = not confirmed by another sample. Rule as the data show it, unless noted: active = activation above about 30%; inactive = the rest.

SMILES	D1 antag	TRHR ag	TRHR enhancer	D1 potentiator	D1 ag
COc1ccc(OC)c(NC(=O)CNC(=O)Cn2c(C)cc3ccccc3c2=O)c1	0	0	0	0	0
CCn1nc(-c2ccccc2)c2nc3ccccc3nc21	0	0	0	0	98
CC1C(=O)N2CCCc3cc(NC(=O)c4ccccc4Br)cc1c32 (stereo not given)	0	0	0	0	0
CC1(C)SCC(C(=O)O)NC1=O (stereo not given)	-34	0	0	0	0
CCOc1ccc(-c2cc(C(F)(F)F)c(C#N)c(SCC(=O)Nc3ccccc3)n2)cc1	-51.9	0	0	0	31.6
CCCOc1ccc(CCC(=O)N/N=C/c2ccncc2)cc1	-36.3	0	0	0	0
CCOc1ccc(C(=O)Nc2nnc(S(=O)(=O)N(CC)c3ccccc3C)s2)cc1	0	0	0	0	0
COc1ccc(NC(C)=O)cc1S(=O)(=O)N(C)Cc1c(C)nn(-c2ccccc2)c1C	-33	0	0	0	0
CCCCS(=O)(=O)N1CCC(C(=O)NCC2CCCO2)CC1 (stereo not given)	0	0	0	0	0
CCOc1ccc(NC(=O)NCc2ccc3c(c2)CCN3C(C)=O)cc1	0	0	0	0	0
O=c1c2c(nc3nc(NCc4ccccc4Cl)[nH]n13)CCC2	-36	0	0	0	0
c1ccc(C2(CN3CCNC[C@H]3Cc3cccc4ccccc34)CC2)cc1	-55.5	0	0	0	76.5
O=C(Nc1ccc2c(c1)N(C1CCCC1)C(=O)c1ccccc1S2)c1ccc(F)cc1	0	0	0	0	0
O=C(Cc1cccc(C(F)(F)F)c1)Nc1cccc(S(=O)(=O)N2CCCC2)c1	-41	0	0	0	0
COc1ccc(Cl)cc1N/C(N)=N/c1nc(C)cc(=O)[nH]1	0	0	0	0	0
COc1ccc(-c2[nH]c(-c3cccc(OC)c3)nc2SCC(=O)Nc2ccc3c(c2)OCO3)cc1	0	0	0	0	0
Cc1cc(C)cc(Nc2cc(C(=O)NC3CCCCC3)c3ccccc3n2)c1	0	0	0	0	0
COCC(=O)N1c2nc(C(C)C)nn2C2(CCCCC2)[C@@H]2CCCC[C@@H]21	0	0	0	0	0
Cc1nc2ncnn2c(N2CCN(C(=O)c3cccc(F)c3)CC2)c1Cc1ccccc1	-91.1	0	0	0	0
Cc1cc(C(F)(F)F)c(C#N)c(SCC(=O)Nc2nc3ccccc3s2)n1	0	0	0	0	64.2
O=C(Cn1c(=O)oc2ccccc21)Nc1nnc(N2CCCCCC2)s1	0	0	30.4	0	0
Cc1nc2c(-c3ccccc3)c(C)nn2c(C)c1CCC(=O)NCc1ccccc1	0	0	0	0	0
O=C(COc1ccccc1)Nc1ccc2nc(SCCOc3ccccc3)sc2c1	-31	0	0	0	0
O=C(CCCOc1ccc(Cl)cc1Cl)NNC(=O)c1ccc(NC(=O)c2ccccc2)cc1	0	0	0	0	0
CCC(CC)C(=O)Nc1c2c(nn1-c1ccc(F)cc1)CS(=O)(=O)C2	-91	0	0	0	0
SMILES	D1 antag	TRHR ag	TRHR enhancer	D1 potentiator	D1 ag
COc1cc(C=C(C(C)=O)C(C)=O)ccc1O	0	0	0	0	0
Cn1nnnc1Sc1ncnc2scc(-c3cccc(N)c3)c12	0	0	0	0	0
COc1ccccc1-c1cc(C(=O)NC(C)c2ccccc2)no1 (stereo not given)	-42	0	0	0	0
COc1cccc(CNC(=O)c2c(C)nn(-c3cccc(C)c3)c2-n2cccc2)c1	0	0	0	0	0
COc1cccc(-c2ccc3c(N)c(C(=O)Nc4cc(C(F)(F)F)ccc4OC)sc3n2)c1	-35	0	0	0	0
COc1ccc(-c2cc(C(=O)NCCc3ccccc3)c3c(-c4ccccc4)[nH]nc3n2)cc1	-40	0	0	0	0
CC(=O)Nc1ccc(S(=O)(=O)N2CCc3ccccc3C2)cc1	-33.8	0	0	0	0
S=C(NCc1ccc(Cl)cc1Cl)NC1CCCCC1	-32.7	0	0	0	30.4
COc1ccc(N2CCN(C(=O)C3CCCN(S(=O)(=O)c4ccc5c(c4)oc(=O)n5C)C3)CC2)cc1 (stereo not given)	-45.3!	0	0	0	0
O=C(Nc1ccc(Nc2ccccc2)cc1)N1CCOCC1	0	0	0	0	0
COc1ccc(NS(=O)(=O)c2ccc3[nH]c4c(c3c2)CCCCC4)cc1	0	0	0	0	0
